Sfp inh = inhibitors of Bacillus subtilis Sfp phosphopantetheinyl transferase; hit rate 3.5% among 310,000; AID 1490; Biochemical Sfp PPTase activity, qHTS; Potency, µM, inactives show largest response in the series, negative = inhibition, usual class: inhibitors; Q9F4F7;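 further: the enzyme is Sfp with the accession as filed and its product quenches rhodamine fluorescence; 0% = enzyme reaction without inhibitor and -100% = no enzyme wells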
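Fluorescence-quenching assay: 15 nM Sfp-PPTase preincubated 15 min at room temperature with compound, then 5 uM rhodamine-CoA and 12.5 uM BHQ-2-labelled YbbR peptide added. Fluorescence (ex 525/em 598 nm) read at start and after 30 min; difference gives rate.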
JMJD2A Tudor = blocks the human JMJD2A Tudor domain. O75164. AlphaScreen JMJD2A-Tudor / H3K4me3 peptide binding. AID 504339. hit rate 4.4% among 390,000. Potency, µM (titrated, usually from 114 µM), for inactives: top-dose activity change, negative = inhibition, usual class: inhibitors; further: on the % scale 0 is the no-effect control and ±100 the full control effect; nearly all actives have a fitted effect of over 50% in size
PLK1 PBD block = PLK1 (human) polo-box domain binding inhibition; P53350; Plk1 PBD binding of FITC phosphopeptide, fluorescence polarization; Potency, µM, for inactives: max response, negative = inhibition, hits mostly inhibitors; hit rate 2.8% among 360,000; AID 720504; further: series mostly up to about 57 µM; on the % scale 0 is the no-effect control and ±100 the full control effect; nearly all actives have a fitted effect of over 65% in size
HP1b chromo inh = HP1-beta chromodomain-methylated histone interaction inhibition | P83916 | AlphaScreen HP1-beta / biotin-H3K9me3 peptide binding | Potency, µM (series often up to 114 µM), without a hit: at the highest dose activity change, negative = inhibition, hits mostly inhibitors | hit rate 0.56% among 390,000; further: nearly all actives have a fitted effect of over 70% in size
Target sequence (P83916 whole entry, looked up): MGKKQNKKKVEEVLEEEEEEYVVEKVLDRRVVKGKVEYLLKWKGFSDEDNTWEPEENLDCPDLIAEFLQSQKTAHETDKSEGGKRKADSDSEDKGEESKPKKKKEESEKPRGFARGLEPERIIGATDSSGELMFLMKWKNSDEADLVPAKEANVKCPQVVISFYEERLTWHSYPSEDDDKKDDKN
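HP1-beta protein (50 nM final) preincubated 30 min at room temperature with biotinylated H3(1-18)K9me3 peptide (50 nM) in PBS pH 7.4, 0.01% Tween-20, then compound added for 30 min. AlphaScreen streptavidin donor/nickel chelate acceptor beads (10 ug/mL final), 30 min dark, luminescence read.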
G9a block = blocks human histone lysine methyltransferase G9a; Potency, µM (highest dose often 102 µM), for the others: at the top dose activity, negative = inhibition, actives largely listed as inhibitors; G9a H3K9 monomethylation, AlphaScreen, 2 h; hit rate 8.8% among 350,000; Q96KQ7; further: on the % scale 0 is the no-effect control and ±100 the full control effect; nearly all actives have a fitted effect of over 75% in size
Target sequence (Q96KQ7 913-1193 limits assumed): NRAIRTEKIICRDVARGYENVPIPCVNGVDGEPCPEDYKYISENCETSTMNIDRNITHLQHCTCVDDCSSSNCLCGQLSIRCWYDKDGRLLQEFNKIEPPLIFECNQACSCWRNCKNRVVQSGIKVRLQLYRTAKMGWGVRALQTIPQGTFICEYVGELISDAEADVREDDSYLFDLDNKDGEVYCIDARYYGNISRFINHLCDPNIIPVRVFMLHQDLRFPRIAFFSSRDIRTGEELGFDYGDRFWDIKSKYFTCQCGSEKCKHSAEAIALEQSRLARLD
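Step 1: enzyme (final 20 nM) with compound, 15 min RT. Step 2: substrate peptide 500 nM and SAM 20 uM, 2 h RT. Step 3: anti-H3K9me1 antibody and AlphaScreen beads, 10 min, then plate read.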
BAZ2B block = inhibitors of human BAZ2B bromodomain. AID 504333. Q9UIF8. hit rate 4.4% among 360,000. Potency, µM (top dose mostly 114 µM), without a hit: at the highest dose activity change, negative = inhibition, actives largely listed as inhibitors. AlphaScreen BAZ2B-H3K14Ac peptide displacement; further: on the % scale 0 is the no-effect control and ±100 the full control effect; nearly all actives have a fitted effect of over 60% in size
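Complex of BAZ2B and biotin-H3K14Ac (50 nM apiece) forms over 30 min at RT, then faces library compounds up to 110 uM for another 30 min; AlphaScreen beads added, 20 min dark incubation, luminescence read.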
Numbers without * were called inactive; ? = inconclusive; nt = not tested or not shown; ! = a repeat was not active; [ ] = dose if it differs, or a comment. The list is not random: actives were taken first. Their share in the collection is about 12%. The call rests on the fitted dose curve; in most records, active means well fitted curve in the direction sought with a large enough effect; inconclusive means small, poorly fitted or top-dose-only effect, or another doubt; inactive means no such curve, though single readings can be large; an effect the other way counts as inactive or inconclusive. Potency means the concentration at half of the fitted maximal effect.

SMILES	Sfp inh	JMJD2A Tudor	PLK1 PBD block	HP1b chromo inh	G9a block	BAZ2B block
COc1ccc(/C=C2\Sc3ccc(C(=O)N4CCN(Cc5ccccc5)CC4)cc3N(C)C2=O)cc1OC	-2.2%	?	-11.7%	-28.1%[57 µM]	70.8µM*	?
COc1ccccc1C(=O)Nc1cc(C)on1	17.3%	0.7%	-10.0%	50.1%	-20.4%	2.5%
Cc1sc(-c2cccnc2)nc1OC(=O)C1CC1	?	-2.3%	?	25.9%	20µM*	-24.4%
O=C(CNC(=O)c1ccc(F)cc1)N/N=C/c1cc(Br)ccc1OC(=O)/C=C/c1ccco1	25.1µM*	-6.6%[11.4 µM]	-8.4%	34.7%	22.9%[59 µM]	-7.2%
CCOC(=O)Cn1c(=O)n(Cc2ccco2)c(=O)c2ccc(C(=O)NCCc3ccccc3)cc21	56.2µM*	-23.5%	-0.4%	4.8%	-17.3%[0.0925 µM]	-3.7%
Cc1c(C(=O)OCc2ccccc2)[nH]c2c1C(=O)CC(c1ccc(N(C)C)cc1)C2 (stereo not given)	nt	-9.6%	nt	26.7%	1.7%[59 µM]	1.1%
Cc1cc2c(cc1C)CN(c1ccccc1)C2	-29.3%	?	-12.4%	24.5%	7.08µM*	-27.1%
COc1ccc(CCNCC(O)COc2cccc(Br)c2)cc1 (stereo not given)	-25.8%	-14.0%	-4.2%	34.5%	-6.7%	-4.5%
CC12CCC(C(=O)NCc3ccccc3Cl)(CC1=O)C2(C)C (stereo not given)	13.3%	7.6%	-1.7%	39.4%	?	-3.0%
CCN(Cc1ccccc1)C(=O)Cn1c(=O)n(-c2ccc(Cl)cc2)c(=O)c2c(C)c(C(=O)N(C)C)sc21	nt	12.6µM*	nt	6.6%	11.4%[59 µM]	-4.8%
CCOC1=NC(=C(c2ccccc2)c2ccccc2)OC1=O	nt	25.1µM*	-17.5%	-28.4%	nt	nt
Cc1oc(-c2cccc(Br)c2)nc1CSc1nc2ncccc2[nH]1	nt	-15.8%	nt	-8.7%	?	-8.3%
Cc1cccc2nc(Cn3c(=O)n(-c4ccccc4)c(=O)c4c5c(sc43)CCC5)cc(=O)n12	nt	-22.5%	nt	34.8%	6.5%[59 µM]	3.4%
O=C(COc1ccc(Cl)cc1Cl)NC(=S)N1CCCc2ccccc21	56.2µM*	39.8µM*	26.7µM*	?	10µM*	79.4µM*
O=C(O)c1ccc(/C=N/NC(=O)C2CC2(c2ccccc2)c2ccccc2)cc1 (stereo not given)	11.4%	nt	nt	nt	0.7%	-24.8%
CCNC(=O)/C=C1\NC(C)(C)Cc2c1ccc1ccccc21	13.9%	-22.7%	-1.1%	1.1%	11.2µM*	-35.6%
CN1/C(=C\C(=S)NC(=O)c2ccc([N+](=O)[O-])cc2)C(C)(C)c2ccccc21	?	50.1µM*	-5.4%	?	44.7µM*	?
O=C(CCC(=O)N1CCOCC1)NCc1cccc(C(F)(F)F)c1	nt	-1.3%	-3.3%	41.4%	2.6%[12.7 µM]	-2.5%
O=C(Cn1c(=O)n(Cc2ccc(C(=O)NCc3ccccc3Cl)cc2)c(=O)c2ccccc21)Nc1ccc(F)cc1	nt	-17.8%	nt	10.6%	4.5%[59 µM]	-13.2%
Cc1nc(NN)c2c3c(sc2n1)COC(C)(C)C3	56.2µM*	-22.7%	1.6%	7.7%	-7.2%[2.33 µM]	-10.4%
Cc1c(Cl)cccc1NC(=O)CCn1cnnn1	nt	-16.0%	nt	13.9%	8.0%[59 µM]	-7.7%
Cc1[nH]n(-c2ccccc2)c(=O)c1C(=O)c1ccc(Cl)cc1	6.3%	50.1µM*	-1.8%	-10.5%	nt	-12.6%
Cn1c(CNC(=O)CSc2nc(-c3ccccc3F)nc3cc(=O)[nH]n23)nc2ccccc21	nt	-3.2%	nt	42.0%	19.8%[59 µM]	-8.5%
O=C(O)/C=C/c1cn(-c2ccccc2)nc1-c1cccc([N+](=O)[O-])c1	11.3%	-11.6%	-8.5%	34.6%	?	-33.5%
NNc1nc2sc3c(c2c(=O)n1C1CCCCC1)CCN(Cc1ccccc1)C3	6.4%	5.6%	3.2%	23.2%	50.1µM*	-35.4%
SMILES	Sfp inh	JMJD2A Tudor	PLK1 PBD block	HP1b chromo inh	G9a block	BAZ2B block
CN1C(=O)/C(=C\c2ccc(N(C)C)cc2)OC1=S	14.9%	25.1µM*	-10.0%	12.7%	77.2%	10.8%
COCc1[nH]c(=S)c(C#N)cc1C(=O)OC	8.91µM*	22.4µM*	?	?	-137.3%[59 µM]	-7.6%
C=CCN1C(=O)/C(=C\c2cccc(OC(=O)c3ccco3)c2)SC1=S	27.2%	-27.9%	1.5%	-9.8%	79.4µM*	-24.9%
CCOc1ccc(NS(=O)(=O)c2ccc3[nH]cc(C(=O)N4CCCC4)c(=O)c3c2)cc1	nt	-17.0%	nt	32.0%	?	nt
CCCCCn1c(=O)c(C(=O)c2ccccc2)nc2ccccc21	9.1%	-20.8%	0.8%	-2.4%	-15.2%[59 µM]	-1.3%[57.1 µM]
Cc1ccc(-c2nn(-c3ccc(F)cc3)cc2C(=O)NCCCN2CCCC2=O)cc1	nt	-5.5%	-6.2%	17.5%	-16.3%	7.2%
C=CCc1cccc(C2C(C)CCC3C(=O)N4C(CCC(C)C4c4cccc(CC=C)c4)C(=O)N32)c1 (stereo not given)	-23.2%	nt	nt	nt	nt	nt
COc1cc(NS(=O)(=O)c2cc(NC(C)=O)ccc2OC)c(OC)cc1NC(=O)c1ccccc1	nt	-30.9%	2.4%	-7.4%	nt	nt
COc1cc(C(=O)OC(C)CN2C(C)CCCC2C)cc(OC)c1OC (stereo not given)	9.5%	-13.3%	-25.5%	9.0%	10.7%	1.0%
CCOc1ncccc1C(=O)Nc1cc2c(cc1Br)OCCO2	nt	13.5%	-10.7%	60.4%	nt	nt
COc1cccc2c(N/N=C/c3ccc(O)c(O)c3)cc(C)nc12	-25.6%	?	-4.2%	56.6%	35.5µM*	?
O=C(O)Cc1sc(Nc2ccccc2)nc1-c1cccs1	50.1µM*	-15.4%	21.2µM*	-25.5%	-0.3%[12.7 µM]	-25.8%
O=C(CSC1=NCCS1)Nc1nc2c(s1)CCCC2	56.2µM*	-35.1%	?	-9.9%	39.8µM*	?
Cc1ccccc1OCc1nc2ccccc2[nH]1	9.4%	?	26.7µM*	-24.1%	17.8%	-14.9%
O=C1c2ccc([N+](=O)[O-])cc2C(=O)N1c1ccc(Cl)cn1	4.7%	-12.7%	-7.8%	24.9%	-25.8%	-10.8%
CN(C)CCCN(C(=O)c1cccs1)c1nc2cc3c(cc2s1)OCO3	-1.9%	-19.5%	-25.0%	30.1%	?	-37.7%
CCCCOC(=O)C(C)Sc1n[nH]c(=O)[nH]c1=O (stereo not given)	-1.4%	-8.2%	26.7µM*	-9.3%	-33.2%	8.5%
O=C(c1ccco1)N1CCN(C/C=C/c2ccccc2)CC1	-3.0%	-13.7%[11.4 µM]	29.9µM*	-0.4%	56.2µM*	3.9%
